Screening data from PubChem BioAssay.
CHT inh: human CHT choline transport inhibition | Q9GZV3 | CHT-expressing cells, membrane potential dye, choline response; hits give low values | B-score at 10 µM | hit rate 0.86% among 310,000 | AID 488975;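 active = B-score over 3 SD under the library average, and starting fluorescence ratio not unusually high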;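 also: choline stimulus applied at its EC90 after an EC20 pre-addition; B-score computed on integrated fluorescence ratio after choline addition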
Target sequence (Q9GZV3 whole entry, looked up): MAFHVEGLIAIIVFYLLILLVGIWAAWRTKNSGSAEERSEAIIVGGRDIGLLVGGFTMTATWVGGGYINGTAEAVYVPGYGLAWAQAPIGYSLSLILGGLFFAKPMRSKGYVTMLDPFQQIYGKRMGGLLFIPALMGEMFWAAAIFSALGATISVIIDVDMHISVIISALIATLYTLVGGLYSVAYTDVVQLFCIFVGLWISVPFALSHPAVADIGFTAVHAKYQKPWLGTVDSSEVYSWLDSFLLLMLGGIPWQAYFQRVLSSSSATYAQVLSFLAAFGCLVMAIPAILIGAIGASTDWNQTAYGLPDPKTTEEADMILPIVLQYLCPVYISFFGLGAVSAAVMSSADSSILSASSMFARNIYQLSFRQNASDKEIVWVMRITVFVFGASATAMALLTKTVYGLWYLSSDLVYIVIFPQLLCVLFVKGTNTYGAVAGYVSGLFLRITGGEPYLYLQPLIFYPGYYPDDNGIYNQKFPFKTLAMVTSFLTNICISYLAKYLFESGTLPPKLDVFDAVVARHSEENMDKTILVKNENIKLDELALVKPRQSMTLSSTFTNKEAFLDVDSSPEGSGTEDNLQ
CHT allo act: allosteric activators of human choline transporter CHT; Q9GZV3; AID 488977; hit rate 0.49% among 310,000; B-score at 10 µM; CHT-expressing cells, membrane potential dye, choline EC20; hits give high values; LV-AA mutant CHT in HEK293 cells;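 active = initial fluorescence not abnormally high and integrated response B-score, plate-corrected, over 3 SD above library mean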
NLRP3 yeast inh: blocks the NALP3 inflammasome reconstituted in yeast. Yeast reconstituted NLRP3/ASC/caspase-1, beta-gal luminescence, 24 h. inhibition, % at 10 µM. hit rate 0.39% among 330,000. AID 2825;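 active = inhibition of 50% or more; inactive = inhibition below 50%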;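 also: plate controls were induced DMSO wells for no effect and uninduced yeast grown without galactose for full effect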
A1 inh: inhibitors of the anti-apoptotic protein A1, read as caspase activation; MEF A1-2A-BIM cells, Caspase-Glo 3/7 luminescence, 3 h; percent of clofoctol response, vehicle zero; caspase activation, % (no concentration beside the values); hit rate 0.066% among 330,000;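 active = over half of replicate activation scores above 10%, or exactly half above 10 with the replicate mean above 10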
NALP1 inh: blocks the NALP1 inflammasome reconstituted in yeast | AID 2071 | hit rate 0.61% among 280,000 | S. cerevisiae NALP1/ASC/caspase-1 growth, X-gal OD620, 72 h | inhibition, % at 10 µM; in the data active = inhibition mostly above about 24%, no sharp cut-off; inactive = mostly below about 32%
Mot1-301 SUMO: inhibitors of SUMOylation pathway: yeast Mot1-301 growth rescue | S. cerevisiae Mot1-301 growth rescue, ATP luminescence, 38.5C; percent above DMSO median, 100 means doubled | growth rescue, % at 18.8 µM | hit rate 1% among 320,000 | AID 2716;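 active = every valid replicate shows activation above 250% relative to neutral control wells; inactive = the rest, any valid replicate at or below 250%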;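 also: OY570 slx delta 5 strain wells were the positive control but not used for scaling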
NALP3 confirm: NALP3 inhibition confirmation in yeast | shares compounds with NLRP3 yeast inh | yeast expressing human NALP3, luminescence | inhibition, % at 10 µM | hit rate 81% among 1,300 | AID 435006; in the data active = inhibition above about 48%
Casp1-ASC yeast: active in yeast caspase-1-ASC counter-screen for NALP3 inhibitors | hit rate 66% among 1,000 | AID 488784 | yeast expressing Caspase-1-ASC, luminescence counter screen | shares compounds with NLRP3 yeast inh | inhibition, % at 10 µM
NALP3 yeast rt: confirmation retest of NALP3 inhibitors in yeast; yeast expressing human NALP3, luminescence read-out; shares compounds with NLRP3 yeast inh; hit rate 53% among 1,000; AID 488794; inhibition, % at 10 µM
* = called active by the depositor; i = inactive; ? = inconclusive; / = not tested or not shown. Hits are enriched below; roughly 3% of the tested compounds scored in any of these assays. Rule as the data show it, unless noted: active = inhibition above about 50%; inactive = the rest.

SMILES	CHT inh	CHT allo act	NLRP3 yeast inh	A1 inh	NALP1 inh	Mot1-301 SUMO	NALP3 confirm	Casp1-ASC yeast	NALP3 yeast rt
N#C/C(=C\c1ccc(O)cc1)c1nc2ccccc2o1	i	i	71*	-5	-5	6	77*	85*	80*
COc1ccc(OC)c(Nc2cc(-c3ccccc3)nc(N)n2)c1	i	i	50	0	24	-5	41	49	43
CC(=O)c1cc(NC(=O)c2ccc([N+](=O)[O-])cc2)c(=O)oc1C	i	i	16	1	-22	586	/	/	/
O=C(NC(=S)Nc1cccc([N+](=O)[O-])c1)c1ccccc1	i	i	51*	-1	2	26	64*	43	39
CCN1CCc2c(C#N)c(NCc3ccccc3)nc(N(CC)CC)c2C1	i	i	26	2	6	5	/	/	/
Cn1c(-c2ccc3c(c2)OCO3)cnc1NCc1ccccc1	i	i	0	0	5	-1	/	/	/
CCOC(=O)Cc1csc(NC(=O)c2cccc([N+](=O)[O-])c2)n1	i	i	59*	-1	22	-14	76*	69*	51*
O=C1/C(=C/c2ccc(N3CCOCC3)o2)SC(=Nc2ccccc2)N1CCc1c[nH]c2ccccc12	i	i	68*	?	8	34	77*	/	/
CCOC(=O)c1sc2nc3c(SCCC#N)cc(C(=O)c4cc(F)ccc4O)cn3c(=O)c2c1C	i	i	7	0	35	-1	/	/	/
CCOc1ccc(C(=O)Nc2ccccc2CC)cc1[N+](=O)[O-]	i	i	53*	0	36	11	60*	53*	55*
Cn1c(N2CCC(C(N)=O)CC2)nc2c1c(=O)n(Cc1ccc(Cl)cc1)c(=O)n2C	i	i	20	0	6	11	/	/	/
O=C(/C=C/c1ccnc2ccccc12)c1cccs1	i	i	53*	-5	3	106	73*	/	/
CNc1nc(N)c([N+](=O)[O-])c(Nc2cccc(F)c2)n1	i	i	75*	1	8	62	86*	78*	56*
COc1ccc(-n2cc(-c3ccccc3)c3c(=O)[nH]cnc32)cc1	i	i	-104	0	15	5	-17	/	/
O=C(Nc1cccc(Cl)c1)N1CCc2ccccc2C1	i	i	66*	-4	2	8	85*	74*	75*
O=C(/C=C/c1ccc(Br)o1)OCc1nc2ccsc2c(=O)[nH]1	i	i	27	1	/	6	/	/	/
O=C(Nc1ccc2c(c1)Cc1ccccc1-2)c1ccncc1	i	i	53*	-1	49	501	-16	/	/
Cn1c(=O)[nH]c(=O)c2c1nc(N1CCCCC1)n2CCCSc1nnnn1-c1ccccc1	i	i	4	-1	24	6	/	/	/
Cc1ccc(S(=O)(=O)CCC(=O)OCc2cc(=O)oc3cc(C)ccc23)cc1	/	/	-7	0	/	0	/	/	/
Cc1c(-c2ccccc2)nc2ccccc2c1C(=O)Nc1ccncc1	i	i	15	0	4	-9	/	/	/
NCCc1nnc(SCC(=O)Nc2ccc(Br)cc2)o1	i	i	58*	0	3	9	70*	53*	49
O=C(N/N=C/c1cccnc1)c1ccccc1OCc1ccc(Cl)cc1	i	i	16	-1	19	-13	/	/	/
COc1ccc(N2CCN(CCNC(=O)c3c(C)cc(=O)oc3C)CC2)cc1	i	i	67*	/	28*	/	80*	86*	91*
CCN1/C(=C/C=C/c2oc3ccc(-c4ccccc4)cc3[n+]2CC)Oc2ccc(-c3ccccc3)cc21	i	i	67*	-1	51*	339*	68*	22	43
COc1ccc(OC)c(C(C[N+](=O)[O-])c2c(C)cc3ccccn23)c1 (configuration not stated)	i	i	64*	-1	27	-18	44	67*	37
Cc1ccc(/C=N/N(C)S(=O)(=O)c2ccc(C)cc2)cc1	i	i	51*	1	2	-7	58*	58*	33
Cc1ccc(-n2nc3c(c2NC(=O)C(C)(C)C)CS(=O)(=O)C3)cc1	i	i	16	0	20	-10	/	/	/
